From paper PMC5540273 (PLoS ONE, 2017) come the findings set out here.

Common to all, as to details: concentration: 1 μM, replicates: in singlicate; n = 1
The subject of experiment [1] is PIK3CG.
For experiment [2], the system named is T1, PIK4CB.
T1 construct: gene PI4KB

Experiment [3] concerns PIKFYVE.
The subject of experiment [4] is PIM1.
Experiment [5] relates to PIM2.
The subject of experiment [6] is PIM3.
For experiment [7], the system named is PIP5K1A.
Experiment [8] concerns PIP5K1C.
Experiment [9] relates to PIP5K2B.
Experiment [10] deals with T2, PIP5K2C.
T2 construct: gene PIP4K2C

Experiment [11] has as its system T3, PKAC-alpha.
T3 construct: gene PRKACA

The subject of experiment [12] is T4, PKAC-beta.
T4 construct: gene PRKACB

Experiment [13] relates to PKMYT1.
Experiment [14] deals with PKN1.
Experiment [15] has as its system PKN2.
For experiment [16], the system named is PLK1.
Experiment [17] relates to PLK2.
Experiment [18] concerns PLK3.
The test system of experiment [19] is PLK4.
The subject of experiment [20] is PRKCD.
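Also: KINOMEscan kinase panel screen.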

As for `CN(C)c1cc(-c2ccc3c(N)n[nH]c3c2)nc(N)n1` [GSK2219329], the “%Inh” value turned out to be 0% in experiment [1]; 0% in [2]; 0% in experiment [3]; 14% in experiment [4]; 0% in experiment [5]; 0% in experiment [6]. Also, the “%Inh” value in experiment [7] turned out to be 0%; in experiment [8], 19%; in experiment [9] it was 0%; in experiment [10], 0%; in [11], 32%; in experiment [12], 0%. The “%Inh” value in experiment [13], in experiment [14], in experiment [15], in [16], in [17] and in experiment [18] was 0% in each case. In addition, the “%Inh” value in experiment [19] and in experiment [20] was 0% throughout.

As to `COc1ccc(-c2coc3ccc(-c4nnc(SCc5cccc(C#N)c5)o4)cc23)cc1`, the “%Inh” value in [1] stood at 0%; in [2], 29%; in [3] it was 0%; in experiment [4], 12%; in [5] it was 20%; in experiment [6] it was 17%. Moreover, the “%Inh” value in experiment [7] is reported as 0%; in experiment [8], 0%; in [9], 4%; in [10], 9%; in [11], 11%; in experiment [12], 0%. The “%Inh” value in [13] is listed as 0%; in experiment [14] it was 32%; in experiment [15], 0%; in experiment [16], 0%; in experiment [17], 11%; in [18], 12%. Moreover, the “%Inh” value in experiment [19] is reported as 18%; in experiment [20], 12%.

Take `Fc1cccc(CSc2nnc(-c3ccc4c(c3)CCO4)o2)c1`: the “%Inh” value in experiment [1] amounted to 10%; in experiment [2] it was 2%; in experiment [3] it was 7%; in experiment [4], 13%; in experiment [5], 18%; in experiment [6] it was 9%. Besides, the “%Inh” value turned out to be 13% in experiment [7]; 5% in [8]; 34% in experiment [9]; 0% in experiment [10]; 29% in experiment [11]; 0% in experiment [12]. Moreover, the “%Inh” value in experiment [13] turned out to be 24%; in experiment [14] it was 0%; in experiment [15], 0%; in experiment [16] it was 0%; in experiment [17] it was 6%; in experiment [18], 11%. Further, the entries for the “%Inh” value in [19] and in [20] were 21% and 7%, respectively.

Take `COc1cc2ncn(-c3cc(OCc4ccncc4Br)c(C(N)=O)s3)c2cc1OC` [GW854278]: the “%Inh” value amounted to 55% in experiment [1]; 23% in experiment [2]; 17% in experiment [3]; 0% in experiment [4]; 0% in [5]; 2% in experiment [6]. The “%Inh” value in experiment [7] is recorded as 0%; in experiment [8] it was 86%; in [9], 41%; in [10] it was 81%; in experiment [11], 0%; in [12] it was 0%. Moreover, the “%Inh” value in experiment [13] came out at 0%; in experiment [14] it was 10%; in [15], 0%; in experiment [16], 99.9%; in experiment [17], 99.7%; in experiment [18] it was 99.2%. The “%Inh” value amounted to 4% in [19] and 7% in [20].

For the compound `O=c1cc(N2CCOCC2)nc2n(Cc3ccc(F)c(Cl)c3)ccn12` [GSK2297099], the “%Inh” value is given as 23% in [1]; 20% in experiment [2]; 0% in experiment [3]; 11% in [4]; 0% in experiment [5]; 19% in [6]. Further, the “%Inh” value in experiment [7], in [8], in experiment [9], in experiment [10], in experiment [11] and in [12] was 0% each time. The “%Inh” value in experiment [13] was found to be 10%; in experiment [14], 11%; in experiment [15] it was 0%; in [16], 54%; in [17], 0%; in [18] it was 6%. For the same compound, the “%Inh” value in experiment [19] and in [20] was 0% in each case.

As to `COc1ccc(Nc2nccc(N3CCC(NS(=O)(=O)c4ccc(NC(C)=O)cc4)C3)n2)cc1` (stereo not shown) [GSK1379729], the “%Inh” value in experiment [1] turned out to be 11%; in experiment [2], 14%; in [3], 11%; in [4], 0%; in experiment [5], 0%; in [6] it was 0%. Also, the “%Inh” value worked out at 0% in [7]; 49% in experiment [8]; 9% in experiment [9]; 62% in experiment [10]; 6% in experiment [11]; 0% in experiment [12]. Moreover, the “%Inh” value in experiment [13] was 12%; in [14], 37%; in experiment [15] it was 2%; in experiment [16] it was 12%; in [17] it was 0%; in experiment [18], 0%. For the same compound, the “%Inh” value was 8% in experiment [19] and 0% in [20].

Take `Cc1ccc(Oc2ccc(Nc3ncnc4cc[nH]c34)cc2C)cn1`: the “%Inh” value in experiment [1] worked out at 7%; in experiment [2] it was 42%; in [3], 1%; in experiment [4], 41%; in experiment [5], 7%; in experiment [6], 36%. For the same compound, the “%Inh” value in experiment [7] was 7%; in [8], 0%; in experiment [9] it was 0%; in experiment [10] it was 0%; in [11], 19%; in experiment [12], 0%. The “%Inh” value in [13] stood at 8%; in experiment [14], 50%; in experiment [15], 0%; in [16], 50%; in [17], 12%; in experiment [18] it was 11%. In addition, the entries for the “%Inh” value in [19] and in experiment [20] were 20% and 5%, respectively.

With `CN1C(=O)C(Nc2ccccc2)=C(c2ccccc2)C1=O` [SB-300079], the “%Inh” value turned out to be 10% in experiment [1]; 0% in [2]; 9% in [3]; 0% in experiment [4]; 0% in [5]; 0% in experiment [6]. For the same compound, the “%Inh” value in experiment [7] was determined as 42%; in experiment [8], 23%; in [9], 0%; in [10] it was 20%; in experiment [11], 2%; in experiment [12] it was 0%. Also, the “%Inh” value was found to be 2% in experiment [13]; 0% in [14]; 0% in experiment [15]; 4% in [16]; 12% in experiment [17]; 16% in experiment [18]. For the same compound, the “%Inh” value was 0% in [19] and 7% in experiment [20].

With `O=C(Nc1n[nH]c2nc(-c3ccccc3)c(Br)cc12)C1CC1` [SB-708998], the “%Inh” value in experiment [1] is 0%; in [2], 0%; in experiment [3], 0%; in experiment [4], 4%; in experiment [5], 0%; in [6] it was 0%. In addition, the “%Inh” value is 0% in experiment [7]; 14% in experiment [8]; 33% in experiment [9]; 0% in experiment [10]; 0% in experiment [11]; 2% in experiment [12]. The “%Inh” value stood at 8% in experiment [13]; 21% in experiment [14]; 0% in [15]; 10% in experiment [16]; 0% in experiment [17]; 0% in experiment [18]. For the same compound, the “%Inh” value in [19] was 2%; in experiment [20] it was 0%.

For the compound `COc1cc2ncn(-c3cc(OCc4ccc(S(C)(=O)=O)cc4)c(C(N)=O)s3)c2cc1OC` [GW869979], the “%Inh” value was 26% in experiment [1]; 18% in [2]; 14% in [3]; 0% in experiment [4]; 0% in experiment [5]; 0% in experiment [6]. The “%Inh” value in experiment [7] stood at 0%; in experiment [8], 39%; in experiment [9], 16%; in experiment [10], 0%; in experiment [11], 0%; in [12] it was 0%. Further, the “%Inh” value in experiment [13] is given as 0%; in experiment [14], 8%; in experiment [15], 0%; in [16] it was 98.3%; in experiment [17] it was 98.9%; in experiment [18], 92.3%. Moreover, the “%Inh” value is given as 3% in experiment [19] and 0% in experiment [20].

Regarding `O=C1NC(=O)C(c2ccccc2)=C1Nc1cccc(O)c1` [SB-390534], the “%Inh” value in experiment [1] was found to be 5%; in [2], 22%; in [3] it was 0%; in experiment [4], 0%; in experiment [5] it was 0%; in [6], 0%. In addition, the “%Inh” value in [7] worked out at 5%; in experiment [8], 0%; in [9], 13%; in experiment [10], 0%; in [11] it was 0%; in experiment [12] it was 5%. The “%Inh” value in experiment [13] stood at 0%; in experiment [14], 0%; in experiment [15], 21%; in [16] it was 0%; in experiment [17], 20%; in experiment [18] it was 27%. Besides, the “%Inh” value in experiment [19] worked out at 11%; in [20], 5%.
